Laboratory results as given in PubChem BioAssay (EPA / NIEHS).
A structure can be active in one record and inactive in another. Active and inactive are the calls of the source. Rule for the calls: active = hit-call score of the fitted dose curve at least 0.9, where 1 is the maximum; inactive = score below 0.9.

Key:
[1] = read-out: Urokinase-type plasminogen activator receptor (uPAR), PLAUR (gene 5329); assay: BSK_4H_uPAR: BioMAP Diversity Plus: 4H Assay for Urokinase-type plasminogen activator receptor (uPAR) Biomarker Activity (AID 2283030); conditions: primary human endothelial cells (HUVEC); actives raise or lower the signal
In short: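 HUVEC, 24 h post-dose; uPAR by ELISA; bidirectional fit vs DMSO baseline.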

[2] = read-out: Vascular endothelial growth factor receptor 2 (Homo sapiens) (UniProt P35968); assay: BSK_4H_VEGFRII: BioMAP Diversity Plus: 4H Assay for Vascular endothelial growth factor receptor 2 (VEGFR2) Biomarker Activity (AID 2283031); conditions: primary human endothelial cells (HUVEC); actives raise or lower the signal;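 for AC50: cell-surface VEGFR2 protein level quantified by ELISA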
In short: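 HUVEC (human primary), 4H system; 24 h post-dose; VEGFRII by ELISA; bidirectional curve fit vs DMSO baseline; gain or loss of signal scored.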

[3] = read-out: Human Leukocyte Antigen - DR isotype (HLADR), HLA-DRA (gene 3122); assay: BSK_BE3C_HLADR: BioMAP Diversity Plus: BE3C Assay for Human Leukocyte Antigen - DR isotype (HLADR) Biomarker Activity (AID 2283032); conditions: primary human bronchial epithelial cells; actives raise or lower the signal
In short: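 Cell-surface HLA-DR ELISA readout at 24 h after dosing in the BE3C primary human lung bronchial epithelial system; gain or loss of signal against DMSO, with parallel sulforhodamine B staining of total protein for overt cytotoxicity.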

[4] = read-out: Vascular cell adhesion molecule 1 (VCAM1), VCAM1 (gene 7412); assay: BSK_4H_VCAM1: BioMAP Diversity Plus: 4H Assay for Vascular cell adhesion molecule 1 (VCAM1) Biomarker Activity (AID 2283033); conditions: primary human endothelial cells (HUVEC); actives raise or lower the signal
In short: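 VCAM-1 ELISA read 24 h after chemical dosing of HUVEC in the BioMAP 4H system, with gain or loss of signal fitted relative to DMSO. Parallel SRB staining (560 nm) checked overt cytotoxicity.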

[5] = read-out: Interferon-gamma inducible Protein 10 (IP10), CXCL10 (gene 3627); assay: BSK_BE3C_IP10: BioMAP Diversity Plus: BE3C Assay for Interferon-gamma inducible Protein 10 (IP10) Biomarker Activity (AID 2283034); conditions: primary human bronchial epithelial cells; actives raise or lower the signal
In short: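 IP-10 quantified by ELISA in human primary bronchial epithelial cell cultures at 24 hours post-dosing. Gain or loss of signal fitted relative to DMSO; parallel SRB staining assessed overt cytotoxicity.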

[6] = read-out: Monokine induced gamma interferon (MIG), CXCL9 (gene 4283); assay: BSK_BE3C_MIG: BioMAP Diversity Plus: BE3C Assay for Monokine induced gamma interferon (MIG) Biomarker Activity (AID 2283035); conditions: primary human bronchial epithelial cells; actives raise or lower the signal
In short: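 Dose cells (human primary bronchial epithelial), incubate 24 h, quantify MIG by ELISA, then fit concentration–response in both directions relative to DMSO control.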

[7] = read-out: Transforming growth factor beta 1 (TGFb1), TGFB1 (gene 7040); assay: BSK_BE3C_TGFb1: BioMAP Diversity Plus: BE3C Assay for Transforming growth factor beta 1 (TGFb1) Biomarker Activity (AID 2283036;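 note: TGF-b1 protein level measured by ELISA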); conditions: primary human bronchial epithelial cells; actives raise or lower the signal
In short: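 ELISA readout of TGF-b1 from human lung bronchial epithelial primary cells, taken 24 h post-treatment. Gain or loss of signal fitted relative to DMSO baseline, with parallel SRB staining for overt cytotoxicity.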

[8] = read-out: urokinase plasminogen activator (uPA), PLAU (gene 5328); assay: BSK_BE3C_uPA: BioMAP Diversity Plus: BE3C Assay for urokinase plasminogen activator (uPA) Biomarker Activity (AID 2283038); conditions: primary human bronchial epithelial cells; actives raise or lower the signal;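 note: uPA protein level quantified by ELISA in cell cultures; uPA read one day after compound addition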
In short: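 ELISA read-out of uPA in human lung primary bronchial epithelial cultures, 24 h post-dosing. Gain or loss of signal fitted bidirectionally relative to DMSO baseline; cytotoxicity checked in parallel cultures via SRB total protein stain.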

[9] = read-out: Urokinase-type plasminogen activator receptor (uPAR), PLAUR (gene 5329); assay: BSK_BE3C_uPAR: BioMAP Diversity Plus: BE3C Assay for Urokinase-type plasminogen activator receptor (uPAR) Biomarker Activity (AID 2283039); conditions: primary human bronchial epithelial cells; actives raise or lower the signal;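 note: cells exposed to compound for one day before measurement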
In short: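 uPAR levels were measured by ELISA after 24 h compound treatment of primary human bronchial epithelial cells, fitted in both directions relative to DMSO. Parallel SRB staining served as the cytotoxicity read-out.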

[10] = read-out: Interleukin-6 (IL6), IL6 (gene 3569); assay: BSK_CASM3C_IL6: BioMAP Diversity Plus: CASM3C Assay for Interleukin-6 (IL6) Biomarker Activity for (AID 2283040); conditions: primary human coronary artery smooth muscle cells; actives raise or lower the signal
[11] = read-out: Tissue plasminogen activator (tPA), PLAT (gene 5327); assay: BSK_BE3C_tPA: BioMAP Diversity Plus: BE3C Assay for Tissue plasminogen activator (tPA) Biomarker Activity (AID 2283041); conditions: primary human bronchial epithelial cells; actives raise or lower the signal
In short: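 tPA measured by ELISA 24 h after dosing human primary bronchial epithelial cells (BE3C system). Changes in either direction were fitted against DMSO. Parallel cultures were stained with SRB to flag overt cytotoxicity.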

[12] = read-out: Interleukin-8 (IL8), CXCL8 (gene 3576); assay: BSK_CASM3C_IL8: BioMAP Diversity Plus: CASM3C Assay for Interleukin-8 (IL8) Biomarker Activity (AID 2283042); conditions: primary human coronary artery smooth muscle cells; actives raise or lower the signal;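 note: IL-8 protein level quantified by ELISA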
[13] = read-out: Human Leukocyte Antigen - DR isotype (HLADR), HLA-DRA (gene 3122); assay: BSK_CASM3C_HLADR: BioMAP Diversity Plus: CASM3C Assay for Human Leukocyte Antigen - DR isotype (HLADR) Biomarker Activity (AID 2283043); conditions: primary human coronary artery smooth muscle cells; actives raise or lower the signal;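 note: cell-surface HLA-DR protein level quantified by ELISA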
[14] = read-out: Low-density lipoprotein receptor (LDLR), LDLR (gene 3949); assay: BSK_CASM3C_LDLR: BioMAP Diversity Plus: CASM3C Assay for Low-density lipoprotein receptor (LDLR) Biomarker Activity (AID 2283045); conditions: primary human coronary artery smooth muscle cells; actives raise or lower the signal;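 note: LDLR protein level on the cell surface quantified by ELISA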
[15] = read-out: Monocyte Chemoattractant Protein-1 (MCP1), CCL2 (gene 6347); assay: BSK_CASM3C_MCP1: BioMAP Diversity Plus: CASM3C Assay for Monocyte Chemoattractant Protein-1 (MCP1) Biomarker Activity (AID 2283046); conditions: primary human coronary artery smooth muscle cells; actives raise or lower the signal;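 note: MCP-1 level quantified by ELISA 24 h after dosing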
[16] = BSK_CASM3C_Proliferation: Cell Proliferation Assessment in the BioMAP Diversity Plus: CASM3C Assay (AID 2283047); conditions: primary human coronary artery smooth muscle cells;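 note: sulforhodamine B total protein stain as relative cell number at 560 nm; sub-confluent cells exposed 48 h before staining; fitted both ways against DMSO so gain or loss of cell number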
[17] = read-out: Monokine induced gamma interferon (MIG), CXCL9 (gene 4283); assay: BSK_CASM3C_MIG: BioMAP Diversity Plus: CASM3C Assay for Monokine induced gamma interferon (MIG) Biomarker Activity (AID 2283048); conditions: primary human coronary artery smooth muscle cells; actives raise or lower the signal;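 note: MIG protein level measured by ELISA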
[18] = read-out: serum amyloid A (SAA), SAA1 (gene 6288); assay: BSK_CASM3C_SAA: BioMAP Diversity Plus: CASM3C Assay for serum amyloid A (SAA) Biomarker Activity (AID 2283049); conditions: primary human coronary artery smooth muscle cells; actives raise or lower the signal;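 note: SAA protein level quantified by ELISA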
[19] = read-out: Plasminogen activator inhibitor-1 (PAI1), SERPINE1 (gene 5054); assay: BSK_BE3C_PAI1: BioMAP Diversity Plus: BE3C Assay for Plasminogen activator inhibitor-1 (PAI1) Biomarker Activity (AID 2283037); conditions: primary human bronchial epithelial cells; actives raise or lower the signal
In short: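 PAI-1 was measured by ELISA in human primary bronchial epithelial cultures 24 h after chemical dosing, with cytotoxicity checked by SRB total-protein staining in parallel cultures. Activity was fitted in both directions relative to DMSO.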

[20] = read-out: Macrophage colony-stimulating factor (MCSF), CSF1 (gene 1435); assay: BSK_CASM3C_MCSF: BioMAP Diversity Plus: CASM3C Assay for Macrophage colony-stimulating factor (MCSF) Biomarker Activity (AID 2283044); conditions: primary human coronary artery smooth muscle cells; actives raise or lower the signal;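 note: M-CSF protein amount quantified by ELISA after 24 h exposure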

Measured: AC50

C[C@]12C[C@H](O)[C@H]3[C@@H](CCC4=CC(=O)CC[C@@]43C)[C@@H]1CC[C@@H]2C(=O)CO
inactive: [1] | [2] | [3] | [4] | [6] | [7] | [8] | [9] | [11] | [13] | [17]
active: [5] 34.8 µM | [10] 0.447 µM | [12] 0.551 µM | [14] 21.1 µM | [15] 0.573 µM | [16] 0.397 µM | [18] 0.668 µM

COC(=O)c1cccc(C)c1S(=O)(=O)NC(=O)Nc1nc(OCC(F)(F)F)nc(N(C)C)n1
inactive: [1] | [2] | [3] | [4] | [6] | [7] | [19] | [8] | [9] | [10] | [11] | [12] | [13] | [20] | [14] | [15] | [16] | [17] | [18]

Cc1nn(C)c(Oc2ccccc2)c1C=NOCc1ccc(C(=O)OC(C)(C)C)cc1
inactive: [2] | [4] | [6] | [7] | [8] | [9] | [10] | [11] | [12] | [13] | [20] | [14] | [15] | [17] | [18]
active: [1] 30.6 µM | [3] 0.814 µM | [19] 7.02 µM | [16] 20 µM

O=C(O)c1ccccc1
inactive: [1] | [2] | [3] | [4] | [6] | [7] | [19] | [8] | [9] | [10] | [11] | [12] | [13] | [20] | [14] | [15] | [16] | [17] | [18]

CCOC(=O)[C@H](C)Oc1ccc(Oc2nc3ccc(Cl)cc3o2)cc1
inactive: [1] | [2] | [3] | [4] | [5] | [6] | [7] | [8] | [9] | [10] | [11] | [12] | [13] | [20] | [14] | [15] | [16] | [17] | [18]

COC(=O)c1ccccc1S(=O)(=O)NC(=O)Nc1nc(OC(F)F)cc(OC(F)F)n1
inactive: [1] | [2] | [3] | [4] | [6] | [7] | [19] | [8] | [9] | [10] | [11] | [12] | [13] | [20] | [14] | [15] | [16] | [17] | [18]

COC(=O)c1ccc(CNS(C)(=O)=O)cc1S(=O)(=O)NC(=O)Nc1nc(OC)cc(OC)n1
inactive: [1] | [2] | [3] | [4] | [5] | [6] | [7] | [8] | [9] | [10] | [11] | [12] | [13] | [20] | [14] | [15] | [16] | [17] | [18]

C[C@]12CC[C@@H]3c4ccc(O)cc4C[C@@H](CCCCCCCCCS(=O)CCCC(F)(F)C(F)(F)F)[C@H]3[C@@H]1CC[C@@H]2O (stereo not given in full)
inactive: [2] | [3] | [4] | [6] | [7] | [19] | [8] | [9] | [10] | [11] | [12] | [13] | [20] | [15] | [16] | [17] | [18]
active: [1] 12.4 µM | [14] 2.73 µM

CCCOC(=O)c1ccc(C(=O)OCCC)nc1
inactive: [1] | [2] | [3] | [4] | [5] | [6] | [7] | [8] | [9] | [10] | [11] | [12] | [13] | [20] | [14] | [15] | [16] | [17] | [18]

CC(C)(c1ccc(O)cc1)c1ccc(O)cc1
inactive: [1] | [2] | [3] | [4] | [6] | [7] | [19] | [8] | [9] | [10] | [11] | [12] | [13] | [20] | [14] | [15] | [16] | [17] | [18]
active: [4] 7.53 µM | [19] 24.3 µM | [11] 8.08 µM

C#C[C@]1(O)CC[C@H]2[C@@H]3CCC4=CC(=O)CC[C@@H]4[C@H]3CC[C@@]21CC
inactive: [1] | [2] | [3] | [4] | [5] | [6] | [7] | [8] | [9] | [10] | [11] | [12] | [13] | [20] | [14] | [15] | [16] | [17]
active: [18] 6.06 µM

S=C([S-])NCCNC(=S)[S-].[Mn+2]
active: [3] 30.5 µM | [10] 12.2 µM | [16] 29.9 µM
inactive: [1] | [2] | [4] | [5] | [6] | [7] | [8] | [9] | [11] | [12] | [13] | [20] | [14] | [15] | [17] | [18]

CCCCCCC(C)OC(=O)COc1nc(F)c(Cl)c(N)c1Cl (stereo not given)
active: [1] 31.2 µM | [2] 31.9 µM | [4] 39 µM | [12] 32.9 µM | [13] 31.9 µM | [20] 30.2 µM | [15] 29.9 µM | [16] 36.1 µM | [17] 31.6 µM | [18] 25.7 µM
inactive: [3] | [5] | [6] | [7] | [19] | [8] | [9] | [10] | [11] | [14]
